Test results taken from paper PMC10954555.

What was measured:
[1] = target: Large ribosomal subunit protein uL1 (UniProt P62906); test: cross-linking mass spectrometry; other
[2] = target: 60S ribosome subunit biogenesis protein NIP7 homolog (UniProt Q9Y221); test: cross-link between two proteins; cross-linking mass spectrometry; other
[3] = target: Heat shock cognate 71 kDa protein (UniProt P11142); test: other; cross-linking mass spectrometry; other
[4] = target: Stress-70 protein, mitochondrial (UniProt P38646); test: cross-link between two proteins; cross-linking mass spectrometry; other
THO complex subunit 2 = THO complex subunit 2 (UniProt Q8NI27); test: other; cross-linking mass spectrometry; other
THO complex subunit 1 [5] = target: THO complex subunit 1 (UniProt Q96FV9); test: cross-link between two proteins; cross-linking mass spectrometry; other
[6] = target: Transcription initiation factor TFIID subunit 5 (UniProt Q15542); test: other; cross-linking mass spectrometry; other
[7] = target: Transcription initiation factor TFIID subunit 9 (UniProt Q16594); test: other; cross-linking mass spectrometry; other
[8] = target: Transcription initiation factor TFIID subunit 9B (UniProt Q9HBM6); test: other; cross-linking mass spectrometry; other
[9] = target: Transcription initiation factor TFIID subunit 12 (UniProt Q16514); test: cross-link between two proteins; cross-linking mass spectrometry; other
ELAV-like protein 1 = ELAV-like protein 1 (UniProt Q15717); test: other; affinity purification or IP with mass spectrometry; other
[10] = target: Heterogeneous nuclear ribonucleoprotein L (UniProt P14866); test: cross-link between two proteins; affinity purification or IP with mass spectrometry; cross-linking mass spectrometry; other
[11] = target: DNA topoisomerase 3-alpha (UniProt Q13472); test: cross-link between two proteins; cross-linking mass spectrometry; other
[12] = target: RecQ-mediated genome instability protein 1 (UniProt Q9H9A7); test: as above
[13] = target: Heterogeneous nuclear ribonucleoprotein A0 (UniProt Q13151); test: as above
[14] = target: Paired amphipathic helix protein Sin3a (UniProt Q96ST3); test: as above
Pinin = Pinin (UniProt Q9H307); test: as above
[15] = target: Polyhomeotic-like protein 2 (UniProt Q8IXK0); test: as above
[16] = target: Pre-mRNA-processing factor 19 (UniProt Q9UMS4); test: as above
[17] = target: SAGA-associated factor 29 (UniProt Q96ES7); test: as above
[18] = target: Sin3 histone deacetylase corepressor complex component SDS3 (UniProt Q9H7L9); test: as above
[19] = target: Splicing factor 3A subunit 1 (UniProt Q15459); test: as above
[20] = target: Transcription factor JunD (UniProt P17535); test: as above
[21] = target: Transcription initiation factor TFIID subunit 3 (UniProt Q5VWG9); test: as above
[22] = target: Transcription initiation factor TFIID subunit 9 (UniProt Q16594); test: as above
[23] = target: Transcription initiation factor TFIID subunit 9B (UniProt Q9HBM6); test: as above
Protein lin-37 homolog = Protein lin-37 homolog (UniProt Q96GY3); test: cross-linking mass spectrometry; other
DNA topoisomerase 2-beta = DNA topoisomerase 2-beta (UniProt Q02880); test: other; cross-linking mass spectrometry; other
[24] = target: Methyl-CpG-binding domain protein 2 (UniProt Q9UBB5); test: other; cross-linking mass spectrometry; other
RNA-binding protein EWS = RNA-binding protein EWS (UniProt Q01844); test: other; cross-linking mass spectrometry; other
THO complex subunit 7 = THO complex subunit 7 (UniProt Q6I9Y2); test: other; cross-linking mass spectrometry; other
[25] = target: Transcriptional repressor p66-beta (UniProt Q8WXI9); test: other; cross-linking mass spectrometry; other
[26] = target: Apoptotic chromatin condensation inducer in the nucleus (UniProt Q9UKV3); test: cross-linking mass spectrometry; other
Protein lin-54 homolog [27] = target: Protein lin-54 homolog (UniProt Q6MZP7); test: cross-linking mass spectrometry; other
Protein lin-9 homolog = Protein lin-9 homolog (UniProt Q5TKA1); test: cross-linking mass spectrometry; other
[28] = target: Heterogeneous nuclear ribonucleoprotein Q (UniProt O60506); test: other; cross-linking mass spectrometry; other
[29] = target: Probable ATP-dependent RNA helicase DDX23 (UniProt Q9BUQ8); test: other; cross-linking mass spectrometry; other
[30] = target: Serine/arginine-rich splicing factor 1 (UniProt Q07955); test: other; cross-linking mass spectrometry; other
[31] = target: Transcriptional repressor p66-alpha (UniProt Q86YP4); test: other; cross-linking mass spectrometry; other
[32] = target: Trifunctional enzyme subunit beta, mitochondrial (UniProt P55084); test: other; co-fractionation; cross-linking mass spectrometry; other
Histone H1.2 = Histone H1.2 (UniProt P16403); test: other; cross-linking mass spectrometry; other
[33] = target: Heterogeneous nuclear ribonucleoprotein A/B (UniProt Q99729); test: other; cross-linking mass spectrometry; other
Spindlin-1 = Spindlin-1 (UniProt Q9Y657); test: other; cross-linking mass spectrometry; other
[34] = target: ATP-dependent chromatin remodeler CHD4 (UniProt Q14839); test: other; cross-linking mass spectrometry; other
[35] = target: Metastasis-associated protein MTA1 (UniProt Q13330); test: other; cross-linking mass spectrometry; other
[36] = target: Methylcrotonoyl-CoA carboxylase beta chain, mitochondrial (UniProt Q9HCC0); test: other; cross-linking mass spectrometry; other
THO complex subunit 1 [37] = target: THO complex subunit 1 (UniProt Q96FV9); test: cross-linking mass spectrometry; other
[38] = target: Transcription initiation factor TFIID subunit 12 (UniProt Q16514); test: other; cross-linking mass spectrometry; other
[39] = target: Scaffold attachment factor B1 (UniProt Q15424); test: other; cross-linking mass spectrometry; other
Protein lin-54 homolog [40] = target: Protein lin-54 homolog (UniProt Q6MZP7); test: other; cross-linking mass spectrometry; other
[41] = target: Torsin-1A-interacting protein 1 (UniProt Q5JTV8); test: other; cross-linking mass spectrometry; other
[42] = target: Mediator of RNA polymerase II transcription subunit 17 (UniProt Q9NVC6); test: other; cross-linking mass spectrometry; other

Sequence of Transcriptional repressor p66-beta (Q8WXI9 whole entry): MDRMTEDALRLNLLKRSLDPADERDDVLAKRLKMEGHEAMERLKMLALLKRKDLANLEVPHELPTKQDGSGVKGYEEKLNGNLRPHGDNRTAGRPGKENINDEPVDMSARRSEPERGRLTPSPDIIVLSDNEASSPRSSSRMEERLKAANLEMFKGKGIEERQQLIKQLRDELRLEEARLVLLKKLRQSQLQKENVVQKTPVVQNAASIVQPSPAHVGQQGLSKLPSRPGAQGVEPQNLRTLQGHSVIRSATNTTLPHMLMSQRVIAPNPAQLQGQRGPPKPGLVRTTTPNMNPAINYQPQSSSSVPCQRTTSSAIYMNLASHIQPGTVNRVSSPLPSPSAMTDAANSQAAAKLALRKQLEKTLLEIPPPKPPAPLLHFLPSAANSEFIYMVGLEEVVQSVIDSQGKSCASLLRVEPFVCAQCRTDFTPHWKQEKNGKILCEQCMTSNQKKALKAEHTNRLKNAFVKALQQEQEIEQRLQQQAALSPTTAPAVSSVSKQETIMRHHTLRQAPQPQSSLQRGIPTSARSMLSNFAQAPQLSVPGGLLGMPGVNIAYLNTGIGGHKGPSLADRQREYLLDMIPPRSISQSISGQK
Sequence of Transcription initiation factor TFIID subunit 9 (Q16594 whole entry): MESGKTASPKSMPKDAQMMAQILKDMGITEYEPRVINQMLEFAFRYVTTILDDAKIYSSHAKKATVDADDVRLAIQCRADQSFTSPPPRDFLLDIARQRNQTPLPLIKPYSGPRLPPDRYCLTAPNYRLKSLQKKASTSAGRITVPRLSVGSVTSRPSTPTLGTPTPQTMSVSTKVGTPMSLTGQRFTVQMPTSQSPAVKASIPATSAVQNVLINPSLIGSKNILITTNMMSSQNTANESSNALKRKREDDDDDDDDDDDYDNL
Sequence of Transcription initiation factor TFIID subunit 10, Q12962 (Q12962 whole entry): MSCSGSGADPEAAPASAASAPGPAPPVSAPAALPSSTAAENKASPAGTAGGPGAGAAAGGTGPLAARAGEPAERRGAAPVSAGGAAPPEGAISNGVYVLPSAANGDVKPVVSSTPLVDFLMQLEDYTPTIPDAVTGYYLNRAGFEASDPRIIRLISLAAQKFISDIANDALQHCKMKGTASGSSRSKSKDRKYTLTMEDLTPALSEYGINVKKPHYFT
Sequence of Transcription initiation factor TFIID subunit 9B (Q9HBM6 whole entry): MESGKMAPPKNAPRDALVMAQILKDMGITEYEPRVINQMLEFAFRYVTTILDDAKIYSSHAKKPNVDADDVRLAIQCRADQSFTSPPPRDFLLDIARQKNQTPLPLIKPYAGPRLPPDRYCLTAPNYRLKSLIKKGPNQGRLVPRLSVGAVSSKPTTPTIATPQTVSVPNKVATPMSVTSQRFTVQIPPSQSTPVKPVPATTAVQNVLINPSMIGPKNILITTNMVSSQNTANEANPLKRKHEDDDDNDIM
Sequence of Transcription initiation factor TFIID subunit 12 (Q16514 whole entry): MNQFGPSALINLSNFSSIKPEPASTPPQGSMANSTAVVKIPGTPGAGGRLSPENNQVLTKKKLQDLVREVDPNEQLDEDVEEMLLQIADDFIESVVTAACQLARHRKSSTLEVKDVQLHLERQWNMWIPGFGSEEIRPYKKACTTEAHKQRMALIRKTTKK
Sequence of Protein lin-37 homolog (Q96GY3 whole entry): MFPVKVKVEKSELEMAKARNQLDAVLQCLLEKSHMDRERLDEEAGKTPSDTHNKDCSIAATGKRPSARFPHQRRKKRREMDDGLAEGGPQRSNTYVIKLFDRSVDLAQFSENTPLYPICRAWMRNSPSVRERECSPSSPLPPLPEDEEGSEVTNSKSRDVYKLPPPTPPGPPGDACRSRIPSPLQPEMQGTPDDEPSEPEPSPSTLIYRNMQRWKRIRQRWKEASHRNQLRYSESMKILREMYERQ
Sequence of THO complex subunit 1 (Q96FV9 whole entry, one chain of several): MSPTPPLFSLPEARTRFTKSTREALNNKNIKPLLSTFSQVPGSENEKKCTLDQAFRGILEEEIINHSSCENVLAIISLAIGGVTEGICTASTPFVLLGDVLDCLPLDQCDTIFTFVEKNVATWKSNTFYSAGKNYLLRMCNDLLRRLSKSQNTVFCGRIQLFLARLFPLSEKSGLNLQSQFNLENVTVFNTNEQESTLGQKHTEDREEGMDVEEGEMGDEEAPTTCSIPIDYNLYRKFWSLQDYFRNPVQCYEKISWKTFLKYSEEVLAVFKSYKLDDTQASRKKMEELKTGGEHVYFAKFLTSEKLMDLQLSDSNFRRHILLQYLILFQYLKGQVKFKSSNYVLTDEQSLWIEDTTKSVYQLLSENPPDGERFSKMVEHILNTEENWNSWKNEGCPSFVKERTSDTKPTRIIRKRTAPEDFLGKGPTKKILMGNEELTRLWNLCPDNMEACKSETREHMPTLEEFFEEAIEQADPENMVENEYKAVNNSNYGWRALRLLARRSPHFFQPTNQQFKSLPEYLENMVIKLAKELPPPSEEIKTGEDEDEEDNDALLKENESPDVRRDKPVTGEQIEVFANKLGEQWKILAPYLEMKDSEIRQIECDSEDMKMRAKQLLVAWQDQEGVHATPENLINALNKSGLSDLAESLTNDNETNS
Sequence of Sin3 histone deacetylase corepressor complex component SDS3 (Q9H7L9 whole entry, one chain of several): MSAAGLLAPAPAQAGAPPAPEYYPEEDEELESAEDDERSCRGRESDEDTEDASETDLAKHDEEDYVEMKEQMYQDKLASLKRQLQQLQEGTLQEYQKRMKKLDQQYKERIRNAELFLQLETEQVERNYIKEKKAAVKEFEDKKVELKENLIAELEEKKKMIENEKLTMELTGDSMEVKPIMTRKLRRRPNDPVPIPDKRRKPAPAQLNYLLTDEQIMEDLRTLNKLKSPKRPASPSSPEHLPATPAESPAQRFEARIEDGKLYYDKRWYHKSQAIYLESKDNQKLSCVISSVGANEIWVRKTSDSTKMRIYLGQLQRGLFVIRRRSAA
Sequence of RecQ-mediated genome instability protein 1 (Q9H9A7 whole entry): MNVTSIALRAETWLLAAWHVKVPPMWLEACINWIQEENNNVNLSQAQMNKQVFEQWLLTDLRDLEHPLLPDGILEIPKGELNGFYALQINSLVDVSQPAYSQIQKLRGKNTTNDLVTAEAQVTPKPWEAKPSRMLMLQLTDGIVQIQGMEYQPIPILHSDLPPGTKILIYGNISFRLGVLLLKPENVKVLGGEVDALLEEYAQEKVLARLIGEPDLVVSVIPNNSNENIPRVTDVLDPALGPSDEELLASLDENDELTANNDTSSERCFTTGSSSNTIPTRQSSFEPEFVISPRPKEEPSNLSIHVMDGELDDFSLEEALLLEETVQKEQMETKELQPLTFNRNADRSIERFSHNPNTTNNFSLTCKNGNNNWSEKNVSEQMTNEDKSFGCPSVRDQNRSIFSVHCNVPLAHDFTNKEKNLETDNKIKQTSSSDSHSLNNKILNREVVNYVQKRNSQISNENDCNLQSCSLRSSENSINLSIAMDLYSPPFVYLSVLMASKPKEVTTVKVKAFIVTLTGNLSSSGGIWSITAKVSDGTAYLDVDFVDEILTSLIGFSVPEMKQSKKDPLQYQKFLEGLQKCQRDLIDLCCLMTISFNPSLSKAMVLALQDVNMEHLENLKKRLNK
Sequence of Protein lin-54 homolog (Q6MZP7 whole entry): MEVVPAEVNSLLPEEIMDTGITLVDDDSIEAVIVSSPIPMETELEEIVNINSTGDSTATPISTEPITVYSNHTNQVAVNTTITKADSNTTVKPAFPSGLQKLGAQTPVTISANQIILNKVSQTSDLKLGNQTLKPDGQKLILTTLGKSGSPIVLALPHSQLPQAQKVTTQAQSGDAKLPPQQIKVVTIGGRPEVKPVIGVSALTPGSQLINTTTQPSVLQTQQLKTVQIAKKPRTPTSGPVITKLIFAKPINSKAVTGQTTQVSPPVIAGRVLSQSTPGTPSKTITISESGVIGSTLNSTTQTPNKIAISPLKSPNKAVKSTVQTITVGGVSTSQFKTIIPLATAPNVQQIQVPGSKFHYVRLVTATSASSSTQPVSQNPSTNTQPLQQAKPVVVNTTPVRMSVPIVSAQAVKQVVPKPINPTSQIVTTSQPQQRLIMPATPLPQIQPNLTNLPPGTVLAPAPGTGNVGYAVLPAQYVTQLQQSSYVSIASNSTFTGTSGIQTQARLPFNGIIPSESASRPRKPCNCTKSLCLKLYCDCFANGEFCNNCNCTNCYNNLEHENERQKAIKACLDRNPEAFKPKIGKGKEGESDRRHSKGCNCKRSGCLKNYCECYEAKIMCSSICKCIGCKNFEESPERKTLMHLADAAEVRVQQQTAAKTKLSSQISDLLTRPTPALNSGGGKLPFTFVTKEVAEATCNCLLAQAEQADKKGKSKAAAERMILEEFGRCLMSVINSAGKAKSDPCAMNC
Sequence of Heterogeneous nuclear ribonucleoprotein A0 (Q13151 whole entry): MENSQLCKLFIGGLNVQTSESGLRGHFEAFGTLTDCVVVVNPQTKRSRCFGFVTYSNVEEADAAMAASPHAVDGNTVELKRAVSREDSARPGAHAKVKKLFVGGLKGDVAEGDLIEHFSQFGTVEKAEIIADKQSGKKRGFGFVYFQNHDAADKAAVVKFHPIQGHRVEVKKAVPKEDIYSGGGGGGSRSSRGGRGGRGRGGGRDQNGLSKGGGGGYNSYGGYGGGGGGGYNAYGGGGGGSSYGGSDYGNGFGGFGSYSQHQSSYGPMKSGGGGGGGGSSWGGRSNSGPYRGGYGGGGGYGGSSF
Sequence of Trifunctional enzyme subunit beta, mitochondrial (P55084 whole entry): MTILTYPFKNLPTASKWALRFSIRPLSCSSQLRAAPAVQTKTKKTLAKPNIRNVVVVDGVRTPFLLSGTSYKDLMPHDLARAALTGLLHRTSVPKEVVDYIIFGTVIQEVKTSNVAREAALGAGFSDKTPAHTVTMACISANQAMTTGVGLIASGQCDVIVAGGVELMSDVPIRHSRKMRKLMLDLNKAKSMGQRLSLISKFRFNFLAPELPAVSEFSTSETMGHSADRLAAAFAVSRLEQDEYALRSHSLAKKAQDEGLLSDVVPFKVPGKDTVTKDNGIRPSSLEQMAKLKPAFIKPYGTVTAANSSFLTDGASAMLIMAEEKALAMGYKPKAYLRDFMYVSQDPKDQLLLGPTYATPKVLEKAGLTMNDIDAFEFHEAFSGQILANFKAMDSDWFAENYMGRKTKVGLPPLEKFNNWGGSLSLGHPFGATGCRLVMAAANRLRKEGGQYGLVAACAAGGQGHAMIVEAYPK

28S rRNA (cytosine(4447)-C(5))-methyltransferase, P46087
listed as a hit [1]: yes
listed as a hit [2]: yes

Endoplasmic reticulum chaperone BiP, P11021
listed as a hit [3]: yes
listed as a hit [4]: yes

THO complex subunit 7, Q6I9Y2
listed as a hit (THO complex subunit 2): yes
listed as a hit (THO complex subunit 1 [5]): yes

Transcription initiation factor TFIID subunit 4, O00268
listed as a hit [6]: yes
listed as a hit [7]: yes
listed as a hit [8]: yes
listed as a hit [9]: yes

Heterogeneous nuclear ribonucleoproteins C1/C2, P07910
listed as a hit (ELAV-like protein 1): yes
listed as a hit [10]: yes

RecQ-like DNA helicase BLM, P54132
listed as a hit [11]: yes
listed as a hit [12]: yes

Heterogeneous nuclear ribonucleoproteins A2/B1, P22626
listed as a hit [13]: yes

Heterogeneous nuclear ribonucleoprotein A1, P09651
listed as a hit [13]: yes

Histone deacetylase complex subunit SAP30, O75446
listed as a hit [14]: yes

RNA-binding protein with serine-rich domain 1, Q15287
listed as a hit (Pinin): yes

E3 ubiquitin-protein ligase RING1, Q06587
listed as a hit [15]: yes

Pre-mRNA-splicing factor SPF27, O75934
listed as a hit [16]: yes

DNA topoisomerase 3-alpha, Q13472
listed as a hit [12]: yes

Transcriptional adapter 3, O75528
listed as a hit [17]: yes

Paired amphipathic helix protein Sin3a, Q96ST3
listed as a hit [18]: yes

Breast cancer metastasis-suppressor 1-like protein, Q5PSV4
listed as a hit [18]: yes

Splicing factor 3B subunit 2, Q13435
listed as a hit [19]: yes

Cyclic AMP-dependent transcription factor ATF-2, P15336
listed as a hit [20]: yes

Transcription initiation factor TFIID subunit 10, Q12962
listed as a hit [9]: yes
listed as a hit [21]: yes
listed as a hit [22]: yes

Transcription initiation factor TFIID subunit 12, Q16514
listed as a hit [22]: yes
listed as a hit [23]: yes

Protein lin-54 homolog, Q6MZP7
listed as a hit (Protein lin-37 homolog): yes

DNA topoisomerase 2-alpha, P11388
listed as a hit (DNA topoisomerase 2-beta): yes

Transcription initiation factor TFIID subunit 6, P49848
listed as a hit [8]: yes

Transcriptional repressor p66-beta, Q8WXI9
listed as a hit [24]: yes

RNA-binding protein FUS, P35637
listed as a hit (RNA-binding protein EWS): yes

THO complex subunit 5, Q13769
listed as a hit (THO complex subunit 2): yes
listed as a hit (THO complex subunit 7): yes

Transcriptional repressor p66-alpha, Q86YP4
listed as a hit [25]: yes

Histone deacetylase complex subunit SAP18, O00422
listed as a hit [26]: yes

Protein lin-52 homolog, Q52LA3
listed as a hit (Protein lin-37 homolog): yes
listed as a hit (Protein lin-54 homolog [27]): yes
listed as a hit (Protein lin-9 homolog): yes

Heterogeneous nuclear ribonucleoprotein R, O43390
listed as a hit [28]: yes

CD2 antigen cytoplasmic tail-binding protein 2, O95400
listed as a hit [29]: yes

Serine/arginine-rich splicing factor 3, P84103
listed as a hit [30]: yes

ATP-dependent chromatin remodeler CHD4, Q14839
listed as a hit [31]: yes
listed as a hit [25]: yes

Trifunctional enzyme subunit alpha, mitochondrial, P40939
listed as a hit [32]: yes

Histone H1.3, P16402
listed as a hit (Histone H1.2): yes

Heterogeneous nuclear ribonucleoprotein U, Q00839
listed as a hit [33]: yes

Spindlin interactor and repressor of chromatin-binding protein, Q9BUA3
listed as a hit (Spindlin-1): yes

Metastasis-associated protein MTA2, O94776
listed as a hit [34]: yes
listed as a hit [35]: yes
listed as a hit [31]: yes
listed as a hit [25]: yes

Methylcrotonoyl-CoA carboxylase subunit alpha, mitochondrial, Q96RQ3
listed as a hit [36]: yes

THO complex subunit 2, Q8NI27
listed as a hit (THO complex subunit 1 [37]): yes

Transcription initiation factor TFIID subunit 5, Q15542
listed as a hit [38]: yes
listed as a hit [8]: yes

Scaffold attachment factor B2, Q14151
listed as a hit [39]: yes

Protein lin-9 homolog, Q5TKA1
listed as a hit (Protein lin-37 homolog): yes
listed as a hit (Protein lin-54 homolog [40]): yes

Prelamin-A/C, P02545
listed as a hit [41]: yes

Mediator of RNA polymerase II transcription subunit 6, O75586
listed as a hit [42]: yes
